From PubChem BioAssay
The source made the active and inactive calls.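 How the source made its calls: active means viability increase at or above a cutoff of the median across tested compounds plus 3 SD (cut at about 8.5% in these data, passing the limit was not always enough); inconclusive means some gains above the cutoff, reason not given; inactive means the rest.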

experiment: viability gain of MRP-1-high H69AR cells under doxorubicin, pilot screen, MRP-1 activator project, CellTiter-Glo, duplicate (AID 807); details: H69AR viability with doxorubicin, CellTiter-Glo luminescence; at 10 µM; stronger effect = higher value;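 further: compound pretreatment 18-22 h then 72 h combined with doxorubicin; 0% = doxorubicin alone and 100% = vehicle without doxorubicin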

Q: Which viability increase does the source give for `COc1ccc(-c2noc(-c3ccccc3F)n2)cc1` here?
A: -3.21% (inactive)

Q: With `CCOC(=O)N1CCN(C(=O)C(C)(C)Oc2ccc(Cl)cc2)CC1` as the molecule, how does the viability increase read?
A: -1.61% (inactive)

Q: Which viability increase does the source give for `CCOc1ccc(C2CC(c3ccc(CC)cc3)Nc3nc(N)nn32)cc1` (configuration not stated) here?
A: 5.61% (inactive)

Q: Which viability increase does the source give for `O=C(Cn1cc2c(n1)CCCCC2)NCc1ccccn1` here?
A: -2.27% (inactive)

Q: For `O=C(Nc1ccc(Cl)cn1)c1cccc(F)c1`, which viability increase is on record?
A: -5.84% (inactive)

Q: Which viability increase does the source give for `CCCn1c(C(O)c2ccc3c(c2)OCO3)nc2ccccc21` (configuration not stated) here?
A: 0.23% (inactive)

Q: Which viability increase does the source give for `COc1ccc(-n2nc3c(c2NC(=O)c2ccc(Br)cc2)CS(=O)C3)cc1` (configuration not stated) here?
A: -2.41% (inactive)

Q: With `CC1CCCCN1c1nnc(NC(=O)Cn2c(=O)oc3ccccc32)s1` (configuration not stated) as the molecule, how does the viability increase read?
A: -1.54% (inactive)

Q: With `Cc1ncc(CO)c2cc(S(=O)(=O)c3ccc(F)cc3)c(=O)oc12` as the molecule, how does the viability increase read?
A: -0.48% (inactive)

Q: For `COc1ccc(C/C(N)=N/n2cnnc2)cc1`, which viability increase is on record?
A: 0.39% (inactive)

Q: Which viability increase does the source give for `Cc1cc(C)cc(N(CC(=O)N2CCN(Cc3ccccc3)CC2)S(=O)(=O)c2c(C)noc2C)c1` here?
A: -4.22% (inactive)

Q: With `COc1ccccc1NC(=O)Cn1cnc2c(oc3ccccc32)c1=O` as the molecule, how does the viability increase read?
A: -1.93% (inactive)

Q: For `O=C1CCCC2=C1C1(O)C(=O)c3ccccc3C1(O)O2` (configuration not stated), which viability increase is on record?
A: -4.62% (inactive)

Q: Which viability increase does the source give for `Cc1cc(C)c(NC(=O)C(C)(C)C)c(Cl)c1` here?
A: -0.89% (inactive)

Q: With `Cc1c(NC(=O)Oc2ccccc2)sc(=S)n1C` as the molecule, how does the viability increase read?
A: -3.22% (inactive)

Q: For `O=C(c1ccc(CN2CCOCC2)cc1)N1CCN(Cc2ccccc2)CC1`, which viability increase is on record?
A: 0.28% (inactive)

Q: With `Cc1cccc(N(C)c2cc(C)nc3ncnn23)c1` as the molecule, how does the viability increase read?
A: -1.19% (inactive)
